# Source: PubChem
# The full list was thinned out, with hits kept by preference.
# RECQ1 inh-1 – qHTS Assay for Inhibitors of RecQ-Like Dna Helicase 1 (RECQ1) | hit rate 0.54% among 240,000 | ATP-dependent DNA helicase Q1 (Homo sapiens), P46063 | Potency, µM (doses to about 57.3 µM), for inactives: at the highest dose activity, negative = inhibition, most hits filed as inhibitors | RECQ1 DNA unwinding, red fluorescence kinetic read;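 note: plate controls were vehicle for no effect and no enzyme for full effect; nearly all actives have a fitted effect of over 30% in size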
#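 RECQ1T1 50 nM; forked duplex (20 bp + 30-nt ss tails) 200 nM, ATP 2 mM final; pH 8.0, 2 mM MgCl2, 2.5 ug/ml poly(dI-dC); 15 min compound preincubation; discontinuous kinetic read over 2 h at RT.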
# BLM helicase inh – qHTS Assay for Inhibitors of Bloom's syndrome helicase (BLM) | RecQ-like DNA helicase BLM (Homo sapiens), P54132 | recombinant BLM DNA unwinding, fluorescence dequenching | Potency, µM (top dose mostly 56.1 µM), for inactives: at the top dose activity change, negative = inhibition, actives largely listed as inhibitors | hit rate 0.2% among 350,000 | AID 2528, 2010;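 note: plate controls were vehicle for no effect and no enzyme for full effect; nearly all actives have a fitted effect of over 35% in size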
# Target sequence (P54132 whole entry, looked up): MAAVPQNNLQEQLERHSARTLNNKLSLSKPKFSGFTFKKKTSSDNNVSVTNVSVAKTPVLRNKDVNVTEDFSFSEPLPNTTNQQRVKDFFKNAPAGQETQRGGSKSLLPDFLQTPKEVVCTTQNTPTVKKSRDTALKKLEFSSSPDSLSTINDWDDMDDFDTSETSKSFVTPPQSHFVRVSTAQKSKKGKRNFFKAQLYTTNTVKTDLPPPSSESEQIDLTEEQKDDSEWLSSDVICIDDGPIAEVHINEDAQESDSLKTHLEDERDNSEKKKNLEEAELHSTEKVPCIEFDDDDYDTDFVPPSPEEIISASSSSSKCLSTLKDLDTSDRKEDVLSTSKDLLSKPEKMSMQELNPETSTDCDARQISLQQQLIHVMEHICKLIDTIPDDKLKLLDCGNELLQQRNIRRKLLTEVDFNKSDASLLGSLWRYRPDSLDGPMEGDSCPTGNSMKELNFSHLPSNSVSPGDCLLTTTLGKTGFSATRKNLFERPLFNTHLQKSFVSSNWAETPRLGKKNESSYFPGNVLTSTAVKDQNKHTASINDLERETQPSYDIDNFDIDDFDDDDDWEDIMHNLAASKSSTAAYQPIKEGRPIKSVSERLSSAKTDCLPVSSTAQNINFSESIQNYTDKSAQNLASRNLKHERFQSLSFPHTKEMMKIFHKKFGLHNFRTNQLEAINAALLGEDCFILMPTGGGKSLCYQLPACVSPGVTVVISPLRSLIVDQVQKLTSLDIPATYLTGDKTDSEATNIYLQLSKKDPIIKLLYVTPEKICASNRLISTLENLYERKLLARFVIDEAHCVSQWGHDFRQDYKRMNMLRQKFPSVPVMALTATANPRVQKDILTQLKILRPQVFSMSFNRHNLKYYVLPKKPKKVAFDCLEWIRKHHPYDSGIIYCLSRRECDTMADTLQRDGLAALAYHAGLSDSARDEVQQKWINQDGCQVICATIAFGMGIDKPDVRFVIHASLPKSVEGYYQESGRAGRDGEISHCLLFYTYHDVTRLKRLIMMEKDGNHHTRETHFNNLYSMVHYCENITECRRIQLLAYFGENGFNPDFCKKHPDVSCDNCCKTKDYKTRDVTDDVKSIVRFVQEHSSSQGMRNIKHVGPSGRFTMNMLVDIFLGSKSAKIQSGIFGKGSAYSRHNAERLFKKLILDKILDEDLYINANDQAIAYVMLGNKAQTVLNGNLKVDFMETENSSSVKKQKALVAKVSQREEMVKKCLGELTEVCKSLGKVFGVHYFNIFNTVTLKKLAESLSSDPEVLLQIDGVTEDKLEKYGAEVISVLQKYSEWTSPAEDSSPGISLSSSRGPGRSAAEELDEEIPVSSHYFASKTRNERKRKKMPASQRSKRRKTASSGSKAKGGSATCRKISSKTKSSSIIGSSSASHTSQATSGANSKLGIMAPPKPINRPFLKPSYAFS
# APEX1 inh – qHTS Assay for Inhibitors of the Human Apurinic/apyrimidinic Endonuclease 1 (APE1) | DNA repair nuclease/redox regulator APEX1 (Homo sapiens), P27695 | recombinant APE1, TAMRA/BHQ-2 abasic DNA cleavage fluorescence | Potency, µM (doses to about 65.8 µM), inactives show top-dose activity change, negative = inhibition, most hits filed as inhibitors | hit rate 0.35% among 350,000 | AID 2517, 2012;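 note: plate controls were vehicle for no effect and reference inhibitor for full effect; nearly all actives have a fitted effect of over 55% in size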
#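 Incision of a quenched TAMRA/BHQ-2 THF abasic-site duplex (50 nM) by 0.75 nM APE1, after 15 min compound preincubation, measured as fluorescence increase over three 60 s reads. Values normalized to buffer, DMSO and NSC13755 control wells.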
# TDP1 inh – qHTS Assay for Inhibitors of Tyrosyl-DNA Phosphodiesterase (TDP1); Tyrosyl-DNA phosphodiesterase 1 (Homo sapiens), Q9NUW8; hit rate 0.28% among 350,000; recombinant TDP1, AlphaScreen DNA substrate cleavage; Potency, µM (highest dose often 130 µM), inactives show at the top dose activity change, negative = inhibition, most hits filed as inhibitors; note: nearly all actives have a fitted effect of over 40% in size
#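 Recombinant human Tdp1 (E. coli-expressed, 1 nM final) preincubated with compounds 15 min at room temperature, then 5'-biotin/3'-phosphotyrosine-FITC DNA substrate (15 nM final) added for 5 min. AlphaScreen beads (10 ug/ml final) added 10 min; cleavage lowers signal.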
# L3MBTL1 block – qHTS Assay for the Inhibitors of L3MBTL1; Lethal(3)malignant brain tumor-like protein 1 (Homo sapiens), Q9Y468; AlphaScreen L3MBTL1–H3K9me1 peptide binding; Potency, µM (highest dose often 57.1 µM), inactives show at the highest dose activity, negative = inhibition, most hits filed as inhibitors; hit rate 0.66% among 230,000; note: nearly all actives have a fitted effect of over 60% in size
#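 First, the protein-peptide complex forms for 30 min at room temperature (L3MBTL1 50 nM, biotinylated H3K9me1 peptide 75 nM). Next, compounds are pin-transferred and incubated 30 min. Finally, AlphaScreen beads are added and read after 30 min.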
# KDM4E inh – qHTS Assay for Inhibitors of Human Jumonji Domain Containing 2E (JMJD2E); Lysine-specific demethylase 4E (Homo sapiens), B2RXH2; JMJD2E catalytic domain, FDH-coupled NADH fluorescence (FDH is formaldehyde dehydrogenase); Potency, µM (titrated, usually from 57.1 µM), for the others: at the highest dose activity change, negative = inhibition, actives largely listed as inhibitors; hit rate 1.6% among 230,000; AID 2147, 2009; active = well fitted inhibition curve with a large enough effect, not every such curve was filed as active; inconclusive = small, poorly fitted or top-dose-only effect, or another doubt; inactive = no such curve, though single readings can be large or run the other way;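 note: 0% = wells with enzyme and -100% = buffer wells without enzyme; nearly all actives have a fitted effect of over 50% in size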
# RECQ1 conf – Confirmation qHTS Assay for Inhibitors of RecQ-Like Dna Helicase 1 (RECQ1) | shares compounds with RECQ1 inh-1 | RECQ1 helicase DNA unwinding, fluorescence | Potency, µM (series often up to 229 µM), for inactives: at the highest dose activity change, negative = inhibition, most hits filed as inhibitors | hit rate 28% among 610 | AID 2708, 2010; note: nearly all actives have a fitted effect of over 45% in size
# RECQ1 ADP FP – Counterscreen for RECQ1 Inhibitors: ADP Fluorescence Polarization Displacement Assay; Potency, µM (series often up to 228 µM), for inactives: at the highest dose activity change, negative = inhibition, most hits filed as inhibitors; hit rate 27% among 530; ADP fluorescence polarization displacement counterscreen; AID 2711, 2010; shares compounds with RECQ1 inh-1; note: nearly all actives have a fitted effect of over 45% in size
# RECQ1 inh-2 – Confirmation qHTS Assay for Inhibitors of RecQ-Like Dna Helicase 1 (RECQ1) - Round 2 Cherry Picks | shares compounds with RECQ1 inh-1 | recombinant RECQ1 DNA unwinding, red fluorescence | Potency, µM (doses to about 119 µM), for inactives: top-dose activity, negative = inhibition, most hits filed as inhibitors | hit rate 15% among 1,100 | AID 504841, 2011; note: nearly all actives have a fitted effect of over 50% in size
# * hit, by the source's call; i = inactive; ? = inconclusive; · = not tested or not shown; [ ] = dose if it differs, or a comment. Unless noted, calls come from the whole dose curve; as a rule, active = well fitted curve in the direction sought with a large enough effect; inconclusive = small, poorly fitted or top-dose-only effect, or another doubt; inactive = no such curve, though single readings can be large; an effect the other way counts as inactive or inconclusive. Unless noted, % is set by controls: 0 for no effect and ±100 for the full control effect; potency is the fitted concentration of half-maximal effect.
SMILES,RECQ1 inh-1,BLM helicase inh,APEX1 inh,TDP1 inh,L3MBTL1 block,KDM4E inh,RECQ1 inh-2,others
COc1cccc(/C=N/Nc2nc3ccccc3n3cnnc23)c1O,5µM*,-11%,1%,8%,-18%,28µM*,·,RECQ1 conf=-5%[114 µM]
C=C(C)C(=O)OCC(C)O (stereo not given),-6%,·,-4%,8%,·,·,·,
COC(=O)Nc1ccc(S(=O)(=O)N2CCCCC2C(=O)O)cc1 (stereo not given),i,-4%,2%,-3%,-1%[11.4 µM],7%,·,RECQ1 conf=-4%;RECQ1 ADP FP=8%
CC(=O)c1ccc2c(c1)C1C=CCC1C(c1ccncc1)N2 (stereo not given),?,-29%,?,7%,-22%,?,36%,
O=C(O)c1ccccc1-c1c2ccc(=O)cc-2oc2cc(O)ccc12,32µM*,32µM*,28µM*,29%,·,·,79µM*,RECQ1 conf=112µM*;RECQ1 ADP FP=0.5µM*
CCCOC1(C(F)(F)F)NC(=O)N(c2ccc(Cl)cc2)C1=O (stereo not given),·,-4%,·,3%,·,·,·,
CC(C)(O)C#CC#CCN1CCOCC1,?,-4%,14%,0%,·,4%,-9%,
COc1ccc(NCc2nnc(SCC(=O)Nc3nc(-c4ccccc4)cs3)n2-c2ccccc2)cc1,4%,1%,2%,-3%,6%,-2%,·,RECQ1 conf=15%;RECQ1 ADP FP=?
CN1CCN(S(=O)(=O)c2ccccc2)CC1,·,-3%,7%,1%,8%,·,·,
COc1ccc2c(C(=O)CN3CCN(c4ccccc4)CC3)c[nH]c2c1,?,-2%,3%,2%,·,-6%,-18%,
Cc1c(Cl)c(C(F)F)nn1CC(=O)NC1C(=O)N2C(C(=O)O)=C(CSc3nnnn3C)CSC12 (stereo not given),-3%,-1%,?,·,·,-5%,·,RECQ1 conf=-4%;RECQ1 ADP FP=?
Cc1ccc(N(C)C)cc1,-17%,·,-2%,-3%,·,·,·,
O=C(c1cc2ncc(Br)cn2n1)N1CCOCC1,16%,-13%,6%,-2%,·,-8%,·,
c1ccc2oc(-c3[nH]ncc3CN3CCSCC3)cc2c1,?,-1%,-1%,·,-21%,1%,2%,
COc1ccc(OC)c(NC(=O)CSc2nccn2-c2cc(C)cc(C)c2)c1,·,-5%,·,11%,·,·,·,
Cc1ccc(O)c(N=Cc2cc(Cc3ccccc3)cc([N+](=O)[O-])c2O)c1,13µM*,-22%,-12%,11%,-20%,28µM*,?,RECQ1 conf=56µM*;RECQ1 ADP FP=45µM*
COc1cc(F)c(S(=O)(=O)N2CCN(S(=O)(=O)c3cccc(N)c3)CC2)c(F)c1,·,·,·,1%,·,·,·,
COc1ccccc1-n1c(SCC(=O)Nc2cccc3ccccc23)nc(O)cc1=O,?,-18%,-6%,2%,·,-23%,-12%,
COC(=O)C1=C(C)NC(=O)/C1=C\c1cc(C)n(-c2cccc(C)c2)c1C,-24%,-9%,-2%,10%,·,-12%,·,
COc1ccc(CCNc2ncnc3c2[nH]c2cc(OC)c(OC)cc23)cc1OC,14µM*,-14%,?,2%,·,?,?,RECQ1 conf=?;RECQ1 ADP FP=-23%[91.9 µM]
CCc1ccc(S(=O)(=O)c2nnn3c2nc(Nc2cccc(C)c2C)c2sccc23)cc1,·,-3%,·,0%,·,·,·,
NS(=O)(=O)c1cccc(NS(=O)(=O)c2ccc(/C=C/C(=O)OCC(=O)c3ccc(Br)cc3)cc2)c1,?,-14%,-1%,4%,-12%,0%,-1%,
O=S1(=O)N=C(Oc2ccccc2Cl)c2ccccc21,·,·,·,0%,·,·,·,
O=C(O)CCSc1nnc(COc2ccc([N+](=O)[O-])cc2)n1-c1ccccc1,-1%,-4%,-2%,-3%,3%,-34%,·,RECQ1 conf=0%;RECQ1 ADP FP=2%
CCc1ccc(-n2c(SCC(=O)N3Cc4ccccc4CC3C(=O)O)nnc2-c2ccncc2)cc1 (stereo not given),i,0%,-3%,·,3%,?,·,RECQ1 conf=20%;RECQ1 ADP FP=-6%
SMILES,RECQ1 inh-1,BLM helicase inh,APEX1 inh,TDP1 inh,L3MBTL1 block,KDM4E inh,RECQ1 inh-2,others
O=C(CC(C(=O)O)P(=O)(c1ccccc1)c1ccccc1)c1ccc(Br)cc1 (stereo not given),-8%,-2%,2%,1%,9%,-2%,·,RECQ1 conf=1%;RECQ1 ADP FP=-6%
COC(=O)C(c1ccccc1Cl)N1CCc2sccc2C1 (stereo not given),-3%,-8%,-3%,6%,·,1%,·,
Cc1ccc(C)n1-c1sccc1C(=O)O,20µM*,-17%,7.9µM*,·,·,4%,·,RECQ1 conf=-76%[114 µM]
Cc1ccc(-n2nc(C)c3c2OC(N)=C(C#N)C3c2ccoc2)cc1 (stereo not given),?,-6%,?,12%,?,10µM*,-7%,
O[C@@](CCN1CCCC1)(c1ccccc1)C1CCCCC1,i,-8%[21.4 µM],·,14%[21 µM],·,6%[25.5 µM],·,
NC(C(=O)O)c1ccc(O)cc1 (stereo not given),·,3%,·,2%,·,·,·,
Cn1cnnc1Sc1ccc(/C=C(\CCC(=O)O)c2nc3ccccc3s2)cc1[N+](=O)[O-],14%,-5%,19%,-6%,-8%,-22%,·,RECQ1 conf=11%;RECQ1 ADP FP=1%
CC(C)(C)NS(=O)(=O)c1cccc(-c2nnc(SCC(=O)Nc3ccc(C(=O)O)cc3)n2-c2ccc(F)cc2)c1,·,·,51%,·,·,·,·,
O=C(Nc1ccc(-n2nncc2-c2ccco2)cc1)c1cc2ccccc2oc1=O,6.3µM*,-18%,?,40µM*,-13%,2%,?,RECQ1 conf=4.5µM*;RECQ1 ADP FP=4%[91.9 µM]
